Screening data as filed in PubChem.
Rows were chosen to be rich in hits. Some 7.8% of all compounds tested hit in one or more screens of this group.
MITF inh: inhibitors of MITF | TRPM1 promoter luciferase, luminescence, 24 h | inhibition, % (concentration not given with the values) | 37,000 tested, 0.28% active; in the data active = inhibition above about 85%; inconclusive = no clear call, values can overlap the other calls; inactive = below about 68%;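 also: human melanocyte line stably carrying TRPM1 promoter luciferase reporter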
Hedgehog inh: blocks Sonic Hedgehog signaling. Shh-LIGHT2 Gli-luciferase reporter, 30 h. inhibition, % (concentration not given with the values). 22,000 tested, 2.1% active. AID 2313;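 active = mean inhibition across valid replicates above about 65%, limit read from the data; inconclusive = mean under the limit, yet half or more replicates past it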;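 also: pathway switched on by Shh-conditioned medium diluted 1 in 25 in low serum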
NOMO-1 viab: STK33 inhibitor candidate reducing NOMO-1 cell viability | NOMO-1 AML viability, CellTiter-Glo luminescence, 72 h | AID 2330 | 37,000 tested, 7.5% active | inhibition, % (test concentration not listed); in the data active = inhibition above about 80%; inconclusive = no clear call, values can overlap the other calls
An asterisk follows results filed as active; ? = inconclusive; · = no result shown.

SMILES	MITF inh	Hedgehog inh	NOMO-1 viab
C[C@@H]1CCCCO[C@H](CN(C)Cc2ccncc2)[C@@H](C)CN([C@H](C)CO)C(=O)c2cc(NS(=O)(=O)c3ccc(F)cc3)ccc2O1	-11.1	9.0	11.1
C[C@@H]1CCCCO[C@H](CN(C)C(=O)Nc2ccc(F)cc2)[C@@H](C)CN([C@H](C)CO)C(=O)c2cc(NC(=O)c3ccncc3)ccc2O1	-12.6	-19.4	1.2
C[C@H]1CN([C@@H](C)CO)C(=O)c2cccc(NC(=O)Nc3ccc4c(c3)OCO4)c2O[C@H]1CN(C)Cc1ccc2c(c1)OCO2	3.1	-21.7	27.7
COc1ccc(S(=O)(=O)Nc2cccc3c2O[C@H](CN(C)C(=O)Nc2ccccc2)[C@H](C)CN([C@H](C)CO)C3=O)cc1	0.0	-16.1	-5.6
CNC(=O)CN(c1cc([N+](=O)[O-])ccc1OC)S(C)(=O)=O	-2.7	·	1.3
CC1CC(=O)c2c(ccc3c2C(=O)c2c(O[C@@H]4O[C@@H](C)[C@H](O)[C@@H](O)[C@H]4O)cccc2C3=O)C1 (some centres not stated)	10.2	3.4	26.0
Cc1ccc(S(=O)(=O)Nc2ccc3c(c2)C(=O)N([C@H](C)CO)C[C@H](C)[C@@H](CN(C)S(C)(=O)=O)O3)cc1	-4.7	-3.4	-0.2
C=C(C)C(=O)O[C@H]1[C@H]2C(=C)C(=O)O[C@@H]2C[C@@H](C)[C@@H]2O[C@@H]2C(=O)[C@](C)(O)[C@@H]1OC(C)=O	-9.9	85.0*	122.2*
C/C(=C\c1ccc(C(=O)O)cc1)c1ccc2c(c1)C(C)(C)CCC2(C)C	-26.8	66.0*	68.2
C[C@@H]1CN([C@@H](C)CO)C(=O)c2cccc(NC(=O)Nc3ccc(F)cc3)c2O[C@@H]1CN(C)Cc1ccc(C(=O)Nc2ccccc2N)cc1	22.3	·	140.5*
C=C1C(=O)OC2CC(C)C3(/C=C/C(C)=O)OC3CC12 (configuration not stated)	-6.9	-14.9	118.1*
C[C@H]1CN([C@@H](C)CO)C(=O)c2cc(NC(=O)Nc3cccc4ccccc34)ccc2O[C@H]1CN(C)Cc1ccccc1	12.9	7.2	14.2
Cc1cccc(-c2nnc(SCC(=O)Nc3cccc(Br)c3)n2C)c1	-10.6	·	7.2
C[C@H]1CN([C@@H](C)CO)C(=O)Cc2cc(NC(=O)Cc3ccccc3)ccc2O[C@H]1CN(C)C(=O)Nc1ccccc1	4.8	-10.5	22.4
CNC(=O)CN(c1ccc(F)cc1)S(=O)(=O)c1ccc2c(c1)OCCO2	-10.2	·	-6.4
C[C@H](CO)N1C[C@H](C)[C@@H](CN(C)Cc2ccc3c(c2)OCO3)Oc2c(NC(=O)Nc3ccc(F)cc3)cccc2C1=O	-5.7	-43.7	72.3
C[C@H]1CN([C@@H](C)CO)C(=O)Cc2cc(NS(=O)(=O)c3ccc(F)cc3)ccc2O[C@H]1CN(C)Cc1ccc(Cl)c(Cl)c1	-9.6	51.3	?
Cc1ccc(S(=O)(=O)Nc2cccc3c2O[C@@H](CN(C)S(=O)(=O)c2cn(C)cn2)[C@@H](C)CN([C@H](C)CO)C3=O)cc1	-1.4	-2.7	30.7
Cc1ccc(S(=O)(=O)N(C)C[C@H]2Oc3ccc(NC(=O)Nc4ccc5c(c4)OCO5)cc3CC(=O)N([C@@H](C)CO)C[C@H]2C)cc1	38.6	?	47.8
C[C@H]1CN([C@@H](C)CO)C(=O)c2cc(NC(=O)Nc3ccc(C(F)(F)F)cc3)ccc2O[C@@H]1CN(C)CC1CCCCC1	-2.7	-1.4	58.8
O=C(C/C(=C1/CCc2ccccc2C1=O)c1ccccc1)c1ccccc1	50.3	103.0*	114.9*
O=C1c2ccccc2C(=O)N1/N=C/c1ccccc1	15.3	-25.6	18.7
Cc1noc(C)c1NC(=O)Nc1cccc2c1O[C@H](CN(C)C(=O)Nc1ccc3c(c1)OCO3)[C@@H](C)CN([C@H](C)CO)C2=O	-5.9	-40.8	-4.9
C[C@H]1CN([C@@H](C)CO)C(=O)c2cc(NC(=O)Nc3ccc(C(F)(F)F)cc3)ccc2O[C@H]1CN(C)C(=O)NC1CCCCC1	35.6	-14.5	103.4*
COC(=O)c1c(-c2cc(OC)c(OC)c(OC)c2)c2ccnc(OCc3ncccn3)c2c(=O)n1Cc1ccnc(C)c1	0.4	-45.2	-2.9
SMILES	MITF inh	Hedgehog inh	NOMO-1 viab
COc1ccc(NC(=O)N(C)C[C@H]2Oc3c(NC(=O)Nc4ccc(F)cc4)cccc3C(=O)N([C@@H](C)CO)C[C@H]2C)cc1	6.6	-24.6	14.7
Cc1ccc(S(=O)(=O)N(C)C[C@H]2Oc3ccc(NC(=O)Nc4ccc5c(c4)OCO5)cc3CC(=O)N([C@@H](C)CO)C[C@@H]2C)cc1	4.0	1.7	22.5
C[C@@H]1CN([C@H](C)CO)C(=O)c2cccc(NC(=O)Nc3ccc(C(F)(F)F)cc3)c2O[C@H]1CN(C)Cc1ccc(C(F)(F)F)cc1	43.8	-9.5	?
C[C@@H]1CN([C@@H](C)CO)C(=O)c2cccc(NC(=O)Nc3ccc4c(c3)OCO4)c2O[C@@H]1CN(C)CC1CCCCC1	-36.4	-63.8	15.0
COc1ccc(S(=O)(=O)Nc2ccc3c(c2)C(=O)N([C@@H](C)CO)C[C@@H](C)[C@H](CN(C)Cc2ccc(C(=O)Nc4ccccc4N)cc2)O3)cc1	8.9	·	40.4
CCCC(O)/C(=C/C1=C(C(=O)CC(CC(=O)O)OC(N)=O)C(=O)c2cccc(O)c2C1=O)CC(C(=O)O)[N+](C)(C)C (configuration not stated)	11.9	44.3	108.3*
C[C@H]1CN([C@@H](C)CO)C(=O)Cc2cc(NC(=O)Nc3ccc4c(c3)OCO4)ccc2O[C@H]1CN(C)S(=O)(=O)c1ccc(Cl)cc1	58.5	37.8	127.0*
C[C@@H]1CN([C@H](C)CO)C(=O)Cc2cc(NC(=O)Nc3ccc4c(c3)OCO4)ccc2O[C@@H]1CN(C)S(=O)(=O)c1ccccc1	15.0	9.1	2.7
C[C@@H]1CN([C@@H](C)CO)C(=O)c2cc(NS(=O)(=O)c3ccc(F)cc3)ccc2O[C@@H]1CN(C)S(=O)(=O)c1ccccc1	14.6	2.6	31.7
C[C@H]1CN([C@@H](C)CO)C(=O)c2cc(NC(=O)Nc3ccc(C(F)(F)F)cc3)ccc2O[C@H]1CN(C)C(=O)Nc1ccc(F)cc1	30.8	8.0	76.3
NC(=NCc1ccc(Cl)cc1Cl)NC(=O)c1nc(Cl)c(N)nc1N	-1.8	57.6	120.4*
COc1ccc(NC(=O)Nc2ccc3c(c2)CC(=O)N([C@@H](C)CO)C[C@H](C)[C@H](CN(C)Cc2ccc(C(F)(F)F)cc2)O3)cc1	6.1	-20.7	34.7
C[C@H]1CN([C@@H](C)CO)C(=O)c2cccc(NC(=O)Nc3ccc(F)cc3)c2O[C@@H]1CN(C)Cc1ccc(C(F)(F)F)cc1	37.8	0.4	56.6
COc1ccc2c(c1)CCC(=O)C2	-18.7	-62.6	3.3
NNC(=O)c1cc2c(s1)-c1ccccc1CC2	-5.1	-63.6	42.4
COC(=O)COc1ccc(C2NC(=S)NC(C)=C2C(=O)OC)cc1 (configuration not stated)	-6.5	·	88.8*
Cc1ccc(S(=O)(=O)Nc2cccc3c2O[C@@H](CN(C)C(=O)NC2CCCCC2)[C@@H](C)CN([C@@H](C)CO)C3=O)cc1	3.5	-21.1	27.0
COc1ccc(NC(=O)Nc2ccc3c(c2)CC(=O)N([C@H](C)CO)C[C@H](C)[C@H](CN(C)S(=O)(=O)c2ccc(Cl)cc2)O3)cc1	38.4	-72.8	122.5*
CC1(C)CCC(C)(C)c2cc(C(=O)Nc3ccc(C(=O)O)cc3)ccc21	-28.2	?	46.7
